About 79,000 compounds went through this panel and 15% of them were active in at least one assay; those are over-represented in the sample as a whole. The source made the active and inactive calls. No stated cut-off is given here; in the data, active means growth inhibition above about 70%; inactive means the rest.
Tests used:
[1] = NCI Yeast Anticancer Drug Screen. Data for the rad52 strain (AID 147);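 further: 0% = growth of vehicle-treated control cultures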; conditions: S. cerevisiae rad52 mutant growth inhibition, hits give high values
Method in brief: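 Read-out: growth inhibition versus vehicle-treated controls. Cells were a DNA repair-deficient yeast strain treated with compounds.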

[2] = NCI Yeast Anticancer Drug Screen. Data for the wt1 strain (AID 149);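 further: 0% = growth of vehicle-treated wt1 cultures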; conditions: S. cerevisiae wt1 strain (SPY 50644) growth inhibition, hits give high values
Method in brief: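 The wt1 strain was treated with compounds, and growth was compared with vehicle-treated cultures to give inhibition.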

[3] = NCI Yeast Anticancer Drug Screen. Data for the rad50EPP+ strain (AID 151);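 further: 0% = growth of vehicle-treated control cultures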; conditions: S. cerevisiae rad50 mutant strain, hits give high values
Method in brief: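 Growth inhibition read against vehicle controls in rad50EPP+ yeast, a strain altered in DNA damage repair, after compound exposure.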

[4] = NCI Yeast Anticancer Drug Screen. Data for the mgt1 strain (AID 153); conditions: S. cerevisiae mgt1 mutant growth inhibition, hits give high values
Method in brief: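 mgt1 yeast grown with test compound; read-out is growth inhibition versus vehicle-treated cultures.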

[5] = NCI Yeast Anticancer Drug Screen. Data for the rad50 strain (AID 155);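 further: 0% = growth of vehicle-only cultures of the same strain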; conditions: S. cerevisiae rad50 strain growth inhibition, hits give high values
Method in brief: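 Cells are treated with compound, grown, and their growth is then scored against vehicle-only cultures of the same repair-deficient yeast strain.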

[6] = NCI Yeast Anticancer Drug Screen. Data for the mec2-1 strain (AID 157); conditions: S. cerevisiae mec2-1 strain, hits give high values
Method in brief: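 Yeast mec2-1 mutant treated with compound. Readout: growth inhibition vs vehicle controls.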

[7] = NCI Yeast Anticancer Drug Screen. Data for the rad14 strain (AID 159);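 further: 0% = growth of vehicle-treated control cultures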; conditions: S. cerevisiae rad14 strain growth inhibition, hits give high values
Method in brief: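 Readout: yeast growth inhibition, referenced to vehicle-only cultures. Strain bears a defined alteration in DNA damage repair.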

[8] = NCI Yeast Anticancer Drug Screen. Data for the sgs1 mgt1 strain (AID 161);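 further: 0% = growth of cultures given vehicle only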; conditions: S. cerevisiae sgs1 mgt1 strain, hits give high values
Method in brief: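 Read-out: growth inhibition vs vehicle controls. Cells: mutant yeast strain deficient in DNA damage repair.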

[9] = NCI Yeast Anticancer Drug Screen. Data for the cln2 rad14 strain (AID 165);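 further: 0% = growth equal to vehicle treated cultures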; conditions: S. cerevisiae cln2 rad14 strain, hits give high values
Method in brief: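 cln2 rad14 yeast strain; compound exposure; growth inhibition read vs vehicle controls.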

[10] = NCI Yeast Anticancer Drug Screen. Data for the bub3 strain (AID 167); conditions: S. cerevisiae bub3 mutant strain, hits give high values
Method in brief: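 Part of a panel of yeast mutants defective in DNA damage repair or cell cycle regulation. Each strain is grown with compound, and inhibition is calculated relative to solvent-treated cultures.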

[11] = NCI Yeast Anticancer Drug Screen. Data for the wt2 strain (AID 169);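 further: 0% = growth of vehicle-treated yeast cultures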; conditions: S. cerevisiae wt2 strain growth inhibition, hits give high values
Method in brief: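 Read-out: growth inhibition versus vehicle-treated control cultures after compound exposure of the yeast strain.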

[12] = NCI Yeast Anticancer Drug Screen. Data for the sgs1 strain (AID 173);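 further: 0% = growth of vehicle-only control cultures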; conditions: S. cerevisiae sgs1 mutant, hits give high values
Method in brief: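 Read-out: yeast growth inhibition relative to vehicle controls, following compound exposure of a strain with a defined DNA repair/cell cycle alteration.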

[13] = NCI Yeast Anticancer Drug Screen. Data for the mlh1 rad18 strain (AID 175); conditions: S. cerevisiae mlh1 rad18 strain growth inhibition, hits give high values
Method in brief: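 Yeast w/ defined DNA-repair lesions; compound exposure; growth vs vehicle controls → % inhibition.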

[14] = NCI Yeast Anticancer Drug Screen. Data for the rad18 strain (AID 177); conditions: S. cerevisiae rad18 mutant growth inhibition, hits give high values
Method in brief: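 Readout: growth inhibition vs vehicle controls. Cells: genetically altered yeast strain, DNA repair defect.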

[15] = NCI Yeast Anticancer Drug Screen. Data for the mlh1 strain (AID 171);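 further: 0% = growth of vehicle-treated control cultures of the same strain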; conditions: S. cerevisiae mlh1 strain growth inhibition, hits give high values
Method in brief: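 Read-out: growth inhibition versus vehicle controls. Strain: engineered yeast with a defined DNA repair or cell cycle defect, compound-treated.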

[16] = at 5.0 µM (retest, dose inferred, filed as 0.5)
[17] = at 50.0 µM (retest, dose inferred, filed as 5.0)

Measured: growth inhibition

CC(C)C1=CCC2C(=C1)CCC1C(C)(C(=O)O)CCCC21C (stereo unspecified) (tested in a mixture with another compound)
inactive: [1]; at 1.2 µM 0% | [1]; at 3.7 µM 9% | [1]; at 11.0 µM 12% | [1]; at 33.0 µM 41% | [2]; at 1.2 µM 11% | [2]; at 3.7 µM 15% | [2]; at 11.0 µM 12% | [2]; at 33.0 µM 41% | [3]; at 1.2 µM 30% | [3]; at 3.7 µM 33% | [3]; at 11.0 µM 37% | [3]; at 33.0 µM 42% | [3]; at 100.0 µM 47% | [4]; at 1.2 µM 0% | [4]; at 3.7 µM 10% | [4]; at 11.0 µM 6% | [4]; at 33.0 µM 15% | [5]; at 1.2 µM 11% | [5]; at 3.7 µM 12% | [5]; [16] 30% | [5]; at 11.0 µM 16% | [5]; at 33.0 µM 41% | [6]; at 1.2 µM 18% | [6]; at 3.7 µM 13% | [6]; [16] 29% | [6]; at 11.0 µM 15% | [6]; at 33.0 µM 54% | [7]; at 1.2 µM 13% | [7]; at 3.7 µM 22% | [7]; at 11.0 µM 19% | [7]; at 33.0 µM 34% | [8]; [16] 31% | [9]; [16] 9% | [10]; at 1.2 µM 8% | [10]; at 3.7 µM 11% | [10]; [16] 29% | [10]; at 11.0 µM 0% | [10]; at 33.0 µM 17% | [11]; at 1.2 µM -60% | [11]; at 3.7 µM -40% | [11]; at 11.0 µM -56% | [11]; at 33.0 µM 63% | [12]; at 1.2 µM 18% | [12]; at 3.7 µM 24% | [12]; at 11.0 µM 23% | [12]; at 33.0 µM 43% | [13]; [16] 40% | [14]; at 1.2 µM -5% | [14]; at 3.7 µM -9% | [14]; at 11.0 µM -20% | [14]; at 33.0 µM 15%
active: [1]; at 100.0 µM 94% | [2]; at 100.0 µM 97% | [4]; at 100.0 µM 94% | [5]; [17] 98% | [5]; at 50.0 µM 83.5% | [5]; at 100.0 µM 92% | [6]; [17] 99% | [6]; at 50.0 µM 85.2% | [6]; at 100.0 µM 94% | [7]; at 100.0 µM 97% | [8]; [17] 96% | [8]; at 50.0 µM 84.5% | [9]; [17] 98% | [9]; at 50.0 µM 89.8% | [10]; [17] 97% | [10]; at 50.0 µM 85.5% | [10]; at 100.0 µM 95% | [11]; at 100.0 µM 93% | [12]; at 100.0 µM 96% | [13]; [17] 98% | [13]; at 50.0 µM 76.5% | [14]; at 100.0 µM 88%

CN(C)c1nc2sc3c(c2c(=O)o1)CCCC3
active: [10]; [17] 92% | [10]; at 50.0 µM 75.2% | [13]; [17] 90%
inactive: [1]; at 1.2 µM 2% | [1]; at 3.7 µM 5% | [1]; at 11.0 µM 6% | [1]; at 33.0 µM 26% | [1]; at 100.0 µM 36% | [2]; at 1.2 µM -5% | [2]; at 3.7 µM -4% | [2]; at 11.0 µM -4% | [2]; at 33.0 µM 8% | [2]; at 100.0 µM 32% | [3]; at 1.2 µM 13% | [3]; at 3.7 µM 14% | [3]; at 11.0 µM 21% | [3]; at 33.0 µM 23% | [3]; at 100.0 µM 22% | [4]; at 1.2 µM -5% | [4]; at 3.7 µM -7% | [4]; at 11.0 µM 0% | [4]; at 33.0 µM 16% | [4]; at 100.0 µM 31% | [5]; at 1.2 µM 3% | [5]; at 3.7 µM 6% | [5]; [16] -4% | [5]; at 11.0 µM -13% | [5]; at 33.0 µM 29% | [5]; [17] 43% | [5]; at 50.0 µM 68.9% | [5]; at 100.0 µM 45% | [6]; at 1.2 µM 1% | [6]; at 3.7 µM -1% | [6]; [16] -4% | [6]; at 11.0 µM 0% | [6]; at 33.0 µM 26% | [6]; [17] 29% | [6]; at 50.0 µM 27.9% | [6]; at 100.0 µM 39% | [7]; at 1.2 µM 1% | [7]; at 3.7 µM -3% | [7]; at 11.0 µM 3% | [7]; at 33.0 µM 27% | [7]; at 100.0 µM 45% | [8]; [16] -7% | [8]; [17] 19% | [8]; at 50.0 µM 54.3% | [9]; [16] 26% | [9]; [17] 13% | [9]; at 50.0 µM -6.65% | [10]; at 1.2 µM 27% | [10]; at 3.7 µM 39% | [10]; [16] 39% | [10]; at 11.0 µM 44% | [10]; at 33.0 µM 55% | [10]; at 100.0 µM 69% | [11]; at 1.2 µM -1% | [11]; at 3.7 µM 0% | [11]; at 11.0 µM 1% | [11]; at 33.0 µM 26% | [11]; at 100.0 µM 35% | [15]; at 1.2 µM -3% | [15]; at 3.7 µM -4% | [15]; at 11.0 µM -2% | [15]; at 33.0 µM 26% | [15]; at 100.0 µM 31% | [12]; at 1.2 µM -3% | [12]; at 3.7 µM -4% | [12]; at 11.0 µM -1% | [12]; at 33.0 µM 19% | [12]; at 100.0 µM 36% | [13]; [16] -9% | [13]; at 50.0 µM 50.6% | [14]; at 1.2 µM 0% | [14]; at 3.7 µM 1% | [14]; at 11.0 µM 3% | [14]; at 33.0 µM 18% | [14]; at 100.0 µM 48%

Source: PubChem BioAssay (NCI)
